Compound activity from PubChem BioAssay.
TDP1 block: qHTS Assay for Inhibitors of Tyrosyl-DNA Phosphodiesterase (TDP1). 0.28% of 350,000 active. recombinant TDP1, AlphaScreen DNA substrate cleavage. Potency, µM (doses to about 130 µM), for the others: at the top dose activity change, negative = inhibition, most hits filed as inhibitors; note: % is set by controls: 0 for no effect and ±100 for the full control effect; nearly all actives have a fitted effect of over 40% in size
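Steps: enzyme plus compound, 15 min RT; add biotin/phosphotyrosine-FITC oligonucleotide (15 nM final), react 5 min; add donor/acceptor beads (10 ug/ml final), 10 min; read AlphaScreen. Tdp1 at 1 nM final.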
BAZ2B block: qHTS Assay for Inhibitors of BAZ2B; Bromodomain adjacent to zinc finger domain protein 2B (Homo sapiens), Q9UIF8; AlphaScreen BAZ2B-H3K14Ac peptide displacement; Potency, µM (series often up to 114 µM), for inactives: at the highest dose activity change, negative = inhibition, most hits filed as inhibitors; 4.4% of 360,000 active; AID 504333, 2011; note: % is set by controls: 0 for no effect and ±100 for the full control effect; nearly all actives have a fitted effect of over 60% in size
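AlphaScreen displacement: compounds (up to 110uM) incubated 30 min at room temperature with a preformed 50 nM BAZ2B/50 nM biotinylated H3K14Ac peptide complex in PBS pH 7.4 with Tween-20. Donor and acceptor beads at 10 ug/mL final added, 20 min light-protected before reading.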
HP1b binding inh: HTS for Inhibitors of HP1-beta Chromodomain Interactions with Methylated Histone Tails; Chromobox protein homolog 1 (Homo sapiens), P83916; 0.56% of 390,000 active; AID 540317, 2011; Potency, µM (top dose mostly 114 µM), inactives show at the top dose activity change, negative = inhibition, actives largely listed as inhibitors; AlphaScreen HP1-beta / biotin-H3K9me3 peptide binding; note: nearly all actives have a fitted effect of over 70% in size
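HP1-beta protein (50 nM final) preincubated 30 min at room temperature with biotinylated H3(1-18)K9me3 peptide (50 nM) in PBS pH 7.4, 0.01% Tween-20, then compound added for 30 min. AlphaScreen streptavidin donor/nickel chelate acceptor beads (10 ug/mL final), 30 min dark, luminescence read.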
JMJD2A Tudor inh: qHTS Assay for Inhibitors of JMJD2A-Tudor Domain. AlphaScreen JMJD2A-Tudor / H3K4me3 peptide binding. Potency, µM (highest dose often 114 µM), without a hit: top-dose activity change, negative = inhibition, most hits filed as inhibitors. 4.4% of 390,000 active; note: % is set by controls: 0 for no effect and ±100 for the full control effect; nearly all actives have a fitted effect of over 50% in size
Target sequence (O75164 whole entry, looked up, the tested form may be a part): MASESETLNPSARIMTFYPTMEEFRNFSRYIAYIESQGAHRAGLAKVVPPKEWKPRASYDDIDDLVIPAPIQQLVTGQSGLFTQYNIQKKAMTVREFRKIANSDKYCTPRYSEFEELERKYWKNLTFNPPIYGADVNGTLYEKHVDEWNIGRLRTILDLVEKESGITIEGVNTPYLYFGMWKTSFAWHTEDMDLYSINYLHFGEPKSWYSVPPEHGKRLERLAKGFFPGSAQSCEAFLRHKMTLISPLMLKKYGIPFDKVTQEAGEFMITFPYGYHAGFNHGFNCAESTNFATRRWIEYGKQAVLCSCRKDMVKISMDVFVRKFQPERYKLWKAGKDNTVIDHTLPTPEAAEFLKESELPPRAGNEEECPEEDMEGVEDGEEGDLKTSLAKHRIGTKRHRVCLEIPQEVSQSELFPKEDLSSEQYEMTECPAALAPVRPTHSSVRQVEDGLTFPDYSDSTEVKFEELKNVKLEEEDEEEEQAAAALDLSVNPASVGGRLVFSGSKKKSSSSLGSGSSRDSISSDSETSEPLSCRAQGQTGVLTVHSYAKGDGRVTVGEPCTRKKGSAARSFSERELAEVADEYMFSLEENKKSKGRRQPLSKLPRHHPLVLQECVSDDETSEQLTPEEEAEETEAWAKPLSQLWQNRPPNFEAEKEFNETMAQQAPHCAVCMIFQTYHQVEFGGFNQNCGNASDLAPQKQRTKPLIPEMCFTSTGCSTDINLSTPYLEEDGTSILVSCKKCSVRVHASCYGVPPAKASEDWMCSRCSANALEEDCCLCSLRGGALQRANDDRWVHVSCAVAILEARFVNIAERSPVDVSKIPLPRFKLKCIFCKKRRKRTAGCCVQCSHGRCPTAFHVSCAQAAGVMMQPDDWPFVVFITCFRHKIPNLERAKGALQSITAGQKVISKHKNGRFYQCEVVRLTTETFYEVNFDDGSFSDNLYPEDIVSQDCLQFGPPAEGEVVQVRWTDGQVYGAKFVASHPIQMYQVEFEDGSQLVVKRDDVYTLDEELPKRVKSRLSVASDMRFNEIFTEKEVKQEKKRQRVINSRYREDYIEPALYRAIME
G9a inh: qHTS Assay for Inhibitors of Histone Lysine Methyltransferase G9a; G9a H3K9 monomethylation, AlphaScreen, 2 h; Potency, µM (titrated, usually from 102 µM), for the others: top-dose activity, negative = inhibition, hits mostly inhibitors; 8.8% of 350,000 active; AID 504332, 2011; note: % is set by controls: 0 for no effect and ±100 for the full control effect; nearly all actives have a fitted effect of over 75% in size
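Chemiluminescent proximity detection of H3K9 monomethylation, read after 10 min bead incubation in the dark. Reaction: 20 nM G9a, 500 nM biotin-H3K9 peptide, 20 uM SAM cofactor, 2 h, room temperature, following 15 min enzyme-compound preincubation.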
Sfp PPTase inh: qHTS Assay for Inhibitors of Bacillus subtilis Sfp phosphopantetheinyl transferase (PPTase); Biochemical Sfp PPTase activity, qHTS; Potency, µM, for inactives: largest response in the series, negative = inhibition, usual class: inhibitors; 3.5% of 310,000 active;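 note: the enzyme is Sfp with the accession as filed and its product quenches rhodamine fluorescence; 0% = enzyme reaction without inhibitor and -100% = no enzyme wells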
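Buffer: 50 mM Hepes-Na pH 7.6, 10 mM MgCl2, 0.01% Nonidet P-40, 0.01% BSA. Enzyme 15 nM, pre-exposed to compound 15 min; substrates then added and fluorescence change tracked over 30 min.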
* marks the source's active call; other numbers are inactive results; u = inconclusive; x = no result shown; [ ] = another dose, or the depositor's remark. In the library only some 12% were active in any assay of this set; here they are far more common. Calls come from the whole dose curve; as a rule, active = well fitted curve in the direction sought with a large enough effect; inconclusive = small, poorly fitted or top-dose-only effect, or another doubt; inactive = no such curve, though single readings can be large; an effect the other way counts as inactive or inconclusive. Potency is the fitted concentration of half-maximal effect.

SMILES	TDP1 block	BAZ2B block	HP1b binding inh	JMJD2A Tudor inh	G9a inh	Sfp PPTase inh
[O-]/[N+](=C/c1ccc(F)cc1)c1ccc(Cl)cc1	7.0%	-33.1%	4.5%	-23.0%	11.2µM*	39.8µM*
COc1ccccc1CNC(=O)c1ccc(-c2nc(CN3CCc4ccccc43)c(C)o2)cc1	7.7%	-36.5%	-3.1%[57 µM]	u	u	x
CCOC(=O)/C=C/C(=O)Nc1ccc(S(=O)(=O)Nc2nccs2)cc1	x	-21.0%	23.6%	-9.1%	-40.0%	8.0%
Cc1ccccc1-n1c(-c2csc3ccccc23)n[nH]c1=S	0.0%	-37.7%	10.4%	u	2µM*	14.0%
COc1cccc(NC(=O)CSc2cc(C)c3ccccc3n2)c1	x	10.6%	37.9%	9.0%	1.3%[59 µM]	x
Cc1cc(Oc2ccc(=O)n(C)n2)nc(=S)[nH]1	-2.5%	u	x	x	x	u
O=C(O)COc1c(-c2ccco2)oc2ccccc2c1=O	1.1%	-1.6%	40.0%	-4.2%	44.7µM*	11.1%
C#CCOCCOCCOCCNc1nc(N2CCN(C(=O)[C@H](CCC(=O)O)n3cc(CN)nn3)CC2)nc(N2CCN(C(=O)[C@H](CCCN=C(N)N)n3cc(C(N)[C@@H](C)CC)nn3)CC2)n1 (some centres undefined)	0.2%	x	21.7%	u	x	x
Cc1ccc(NC(=O)Cn2nnc(C(=O)NCCc3ccccc3)c2N)cc1	x	-30.4%	23.8%	-29.4%	u	x
CCN1CCc2c(OCC(=O)Nc3ccc(C)cc3)cccc2C1=O	3.6%	-1.5%	40.1%	-2.2%	34.8%	7.3%
CO[C@]12CC(COC(=O)c3cncc(Br)c3)CN(C)[C@@H]1Cc1cn(C)c3cccc2c13 (some centres undefined)	13.6%[56.1 µM]	x	x	x	-33.0%[2.33 µM]	12.1%
COc1ccc(N2CCN(S(=O)(=O)c3ccc4c(c3)CCCC4)CC2)c([N+](=O)[O-])c1	7.9%	u	u	u	17.8µM*	12.4%
CCN(CC)S(=O)(=O)c1cccc(-c2nc3n(n2)Cc2ccccc2-3)c1	4.8%	-33.4%	24.2%	-32.1%	50.1µM*	10.7%
CN1C/C(=C/c2ccsc2)C(=O)/C(=C/c2ccsc2)C1	2.7%	u	-9.7%	u	u	-13.6%
CCOc1ccc(-n2cc(-c3ccccc3)c3c(=O)[nH]cnc32)cc1	5.7%	u	u	u	44.7µM*	-9.2%
O=C(NN1C(=O)/C(=C\c2ccc(O)c([N+](=O)[O-])c2)SC1=S)c1ccccc1Cl	4.7%	39.8µM*	-31.9%	56.2µM*	3.98µM*	-3.6%
CN(C)S(=O)(=O)c1ccc(NC(=O)CN2CCCc3ccccc32)cc1	8.1%	u	-19.2%	u	39.8µM*	2.0%
CC(c1ccccc1)N1CCc2[nH]c(=S)[nH]c(=O)c2C1 (centres undefined)	-2.6%	0.9%	53.0%	-3.5%	39.8µM*	u
Cc1nc2ccccc2c(=O)n1/N=C/C=C/c1ccccc1	7.0%	-10.1%	27.1%	-14.2%	-6.2%	7.6%
COCc1cc(C)nc(OCC(=O)N/N=C/c2ccc(C)o2)c1C#N	5.3%	11.6%	54.1%	-0.6%	44.7µM*	3.98µM*
COc1ccc(Cl)cc1N=Nc1ncc[nH]1	7.3%	x	x	x	5.5%[59 µM]	5.5%
COc1ccccc1CNS(=O)(=O)c1ccc2c(c1)NC(=O)CC(=O)N2	3.8%	-3.1%	14.8%	-18.9%	-1.5%[59 µM]	x
COc1cccc(/C=N/n2c(N)c(S(=O)(=O)c3cccs3)c3nc4ccccc4nc32)c1	2.0%	-3.7%	38.2%	10.5%	8.6%[0.0925 µM]	3.4%
C#CCOCCOCCOCCNc1nc(N2CCN(C(=O)[C@H](CCC(=O)O)n3cc([C@@H](N)CO)nn3)CC2)nc(N2CCN(C(=O)[C@H](CCC(=O)O)n3cc([C@@H](N)CCSC)nn3)CC2)n1	2.4%	x	7.2%	79.4µM*	x	x
COCCSc1ccccc1C(=O)Nc1ccc([N+](=O)[O-])cc1OC	4.9%	-29.5%	17.0%	-12.8%	22.4µM*	16.3%
SMILES	TDP1 block	BAZ2B block	HP1b binding inh	JMJD2A Tudor inh	G9a inh	Sfp PPTase inh
COC(=O)c1cccc(CN2C(=O)SC(Nc3ccc(Br)cc3)C2=O)c1 (centres undefined)	2.1%	u	29.9%	-13.7%	-5.7%[59 µM]	x
CN1C(=O)/C(=C/c2cn(CC(=O)NCc3ccco3)c3ccccc23)NC1=S	6.0%	u	x	x	x	7.08µM*
Cc1cc(O)c(CN2CCN(c3ccccc3)CC2)c2oc(=O)cc(C)c12	2.9%	9.7%	11.8%	-1.0%	1.9%[59 µM]	x
CC(NC(C(=O)c1ccccc1)c1ccccc1)c1ccccc1 (centres undefined)	x	x	35.7%[57 µM]	71.0%	x	x
COc1ccc(OCC(O)CNCCOc2ccccc2OC)c(C(C)(C)C)c1 (centres undefined)	x	50.1µM*	-0.9%	22.4µM*	u	u
COc1ccc(OC)c(NC(=O)CC2SC(=Nc3ccc(F)cc3)N(CCC3=CCCCC3)C2=O)c1 (centres undefined)	1.1%	u	5.1%	-24.2%	50.1µM*	5.7%
CN(C)C(=O)c1ccc(-c2ccc3ncnc(N4CCC(C(=O)O)CC4)c3c2)cc1	x	x	x	x	-1.9%[0.501 µM]	8.1%
O=C(CN(C(=O)CCC(=O)Nc1ccccn1)c1ccc2c(c1)OCO2)NCc1ccc(F)cc1	-13.3%	-25.8%	19.9%	0.0%	10.9%	12.8%
COc1ccccc1C(=O)NC(=S)Nc1ccc(N2CCOCC2)c(Cl)c1	-1.2%	-32.7%	-11.1%	-35.6%	8.91µM*	31.6µM*
CC(C)(CNC(=O)c1cc([N+](=O)[O-])ccc1N1CCC(Cc2ccccc2)CC1)N1CCOCC1	4.5%	u	1.0%	u	25.2%[12.7 µM]	x
CCOc1ccc(NC(=O)Cn2ncc3c2-c2cc(C)ccc2OC3)cc1	2.9%	3.6%	33.9%	1.5%	16.2%[59 µM]	x
CS(=O)(=O)Oc1ccc2c(c1)O/C(=C\C=C\c1ccccc1)C2=O	10.0%	u	2.9%	-25.5%	u	-21.8%
O=C(COc1ccccc1Cl)Nc1ccc(-c2nc3ccccc3s2)cc1	1.3%[12.3 µM]	-0.8%	1.9%	-21.6%	-17.3%[59 µM]	x
CCOc1cccc(C(=O)Nc2ccc(N3CCN(S(C)(=O)=O)CC3)cc2)c1	6.0%	-2.3%	30.6%	-25.8%	3.8%	17.9%
O=[N+]([O-])c1cc(S(=O)(=O)N2CCCC2)ccc1N/N=C1/CCCc2ccccc21	5.1%	3.55µM*	u	u	4.47µM*	7.4%
